Experimental data reported in PubChem BioAssay AID1903 (Southern Research Specialized Biocontainment Screening …, 2009).
Screen size: about 310,000 compounds; about 1,200 (0.39%) were called active. No rule for the calls is given here. These entries were drawn from the full list. Entries with a potency or affinity are not part of this list.

The compounds below were run against Large T antigen (Simian virus 40) (UniProt P03070) (assay: SV40 large T antigen inhibitors, biochemical (AID 1903)). Conditions: SV40 large T antigen ATPase/helicase inhibition assay; at 20 µM; hits give high values.
Sequence of Large T antigen (Simian virus 40) (P03070 whole entry, looked up): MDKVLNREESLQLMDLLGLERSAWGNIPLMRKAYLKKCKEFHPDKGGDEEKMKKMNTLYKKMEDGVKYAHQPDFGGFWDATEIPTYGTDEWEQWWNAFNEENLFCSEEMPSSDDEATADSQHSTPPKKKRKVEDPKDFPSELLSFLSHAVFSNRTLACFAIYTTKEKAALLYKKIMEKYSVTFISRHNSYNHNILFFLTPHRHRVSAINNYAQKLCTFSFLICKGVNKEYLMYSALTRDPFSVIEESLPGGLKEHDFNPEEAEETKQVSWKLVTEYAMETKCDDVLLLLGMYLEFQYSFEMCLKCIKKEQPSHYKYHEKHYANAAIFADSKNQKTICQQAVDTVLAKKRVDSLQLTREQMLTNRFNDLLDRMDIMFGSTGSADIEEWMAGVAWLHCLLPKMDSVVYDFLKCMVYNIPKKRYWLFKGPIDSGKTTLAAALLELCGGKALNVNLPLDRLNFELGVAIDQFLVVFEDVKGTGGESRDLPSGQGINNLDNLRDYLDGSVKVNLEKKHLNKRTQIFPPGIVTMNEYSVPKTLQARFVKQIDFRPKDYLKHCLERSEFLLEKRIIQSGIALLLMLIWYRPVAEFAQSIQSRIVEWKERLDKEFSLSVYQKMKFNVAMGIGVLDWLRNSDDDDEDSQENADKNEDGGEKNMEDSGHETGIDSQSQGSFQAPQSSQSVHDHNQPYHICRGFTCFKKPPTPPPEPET

inhibition, inactive:
CNCc1ccccc1Sc1cccc(O)c1 25.7%
CNCc1ccccc1Sc1ccc(O)c(O)c1 -1%
CCN(CC)Cc1ccccc1Sc1ccccc1 16.5%
CN(C)Cc1ccccc1Sc1ccc(Br)cc1 9.88%
CCC(C)C(NC(=O)c1ccc(Cl)cc1)C(=O)Nc1cccnc1 (stereo not drawn) -3.25%
CCOC(=O)c1c(NC(=O)CSc2nnnn2C)sc(CC)c1C 4.57%
O=C(N/C(=C/c1cccs1)C(=O)N1CCOCC1)c1ccccc1 6.38%
COc1ccc(Nc2nc(N3CCCCC3)c3ccccc3n2)cc1 8.24%
COc1ccc(Nc2nc(N3CCCC3)c3ccccc3n2)cc1 17.3%
Cc1ccc(Nc2nc(N3CCOCC3)c3ccccc3n2)cc1 6.59%
CN1CCN(c2nc(-c3ccccc3O)nc3ccccc23)CC1 3.42%
COc1ccc(OC)c(NC(=O)CSc2ccc(-c3ccco3)nn2)c1 11.7%
CC(C)(C)OC(=O)[C@H](Cc1ccccc1)NC(=O)c1nc[nH]c1C(=O)N1CCN(c2ccccc2)CC1 10.9%
Cc1cc(C(=O)NNC(=S)NCc2ccco2)n(C)n1 -6.03%
CC(=O)OCCCNc1cc(Sc2nc3ccccc3s2)c2nonc2c1[N+](=O)[O-] 22%
CCC(=O)OCCNc1cc(Sc2nc3ccccc3s2)c2nonc2c1[N+](=O)[O-] 10.9%
CC(C)C(=O)N1CCC(Cc2ccccc2)CC1 12.3%
O=C1C=CC(=O)N1c1ccc(I)cc1Cl 8.61%
COc1cc(Cl)c(S(=O)(=O)N2CCCC2)cc1Cl 17.9%
CNC(=O)COC(=O)c1nc(-n2nc(C)cc2C)ccc1Cl 1.24%
COc1ccc(C(=O)Nc2nccs2)cc1 4.19%
COc1ccc(/C=C\c2nc(O)c([N+](=O)[O-])c(=O)[nH]2)cc1O 5.95%
O=c1[nH]c(/C=C\c2ccc(O)c(Cl)c2)nc(O)c1[N+](=O)[O-] 22.7%
Cc1csc(Sc2ccc(S(=O)(=O)N3CCCC3)cn2)n1 10.9%
O=C(O)c1cc(-c2cccs2)nc2ccc(Br)cc12 15.7%
NC(=O)c1nsc(C(=O)N(c2ccc(F)cc2)C(C(=O)NCC2CCCO2)c2ccc3ncccc3c2)c1N (stereo not drawn) -0.08%
O=C(NC1CCSc2ccccc21)c1ccc(Cl)c(S(=O)(=O)N2CCOCC2)c1 (stereo not drawn) 9.03%
NS(=O)(=O)c1cccc(C(=O)NC2CCSc3ccccc32)c1 (stereo not drawn) -2.32%
